Data from a collection of fitness landscapes (doi:10.1016/j.celrep.2020.107928).
In all, about 81,000 sequences were measured (“one-hybrid fitness for binding NBS DNA”: median about -0.1, highest 2% from about 0.36 on). The sample as a whole holds a higher share of the highest values than the screen did.

B1: Caulobacter ParB omega fusion; a variant is named by its letters at X, in order, B8GW30 (parent)
chain: MESVVVGEPGMSEGRRGLGRGLSALLGEVDAAPAQAPGEQLGGSREAPIEILQRNPDQPRRTFREEDLEDLSNSIREKGVLQPILVRPSPDTAGEYQIVAGERAWRAAQRAGLKTVPIMVRELDDLAVLEIGIIENVQRADLNVLEEALSYKVLMEKFERTQENIAQTIGKSXSHVANXMRLLXLPDEVQSYLVSGELTAXHARAIAAAADPVALAKQIIEGGLSVRETEALARKAPNLSAGKSKGGRPPRVKDTDTQALESDLSSVLGLDVSIDHRGSTGTLTITYATLEQLDDLCNRLTRGI

Variants of: B1
Experiment: one-hybrid fitness for binding NBS DNA (the Noc-binding site; scaled: cognate 1, non-cognate 0); higher = stronger binding
Conditions: with NBS DNA site
Procedure, shortened: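 In E. coli USO, a HIS3 reporter with its site placed 19 bp from the promoter was used to select Caulobacter ParB variants randomised at four specificity codons. Growth lasted 48 hours at 37°C on histidine-free M9 containing 0.1 mM IPTG and 5 mM 3-AT. Fitness was taken as the log change in variant-to-wild-type read ratio from Illumina sequencing of pre- and post-selection plasmids, rescaled between the non-cognate and cognate sites.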

Row | Variant | one-hybrid fitness for binding NBS DNA
1 | LQMW | ≤ 0.2
2 | YQHT | ≤ 0.2
3 | QIGD | ≤ 0.2
4 | QCGR | 0.764
5 | QTGM | 0.3
6 | QGGR | ≤ 0.2
7 | QSGP | ≤ 0.2
8 | QSGR | 0.547
9 | QSGH | ≤ 0.2
10 | QIGS | 0.295
11 | QTGR | 0.813
12 | QIGR | 0.437
13 | QPGR | ≤ 0.2
14 | QTGG | 0.204
15 | LCEP | ≤ 0.2
16 | GKTT | ≤ 0.2
17 | LKMC | ≤ 0.2
18 | WIPG | ≤ 0.2
19 | IPHT | ≤ 0.2
20 | YLLF | ≤ 0.2
21 | SHQN | ≤ 0.2
22 | LRKG | ≤ 0.2
23 | QQKR | 1.1
24 | QQVH | ≤ 0.2
25 | QQKL | 0.327
26 | QQVR | 0.491

Row | Variant | one-hybrid fitness for binding NBS DNA
27 | QQVD | ≤ 0.2
28 | QQKE | 0.335
29 | AGDY | ≤ 0.2
30 | GMLG | ≤ 0.2
31 | RCVE | ≤ 0.2
32 | YVKV | ≤ 0.2
33 | QRYS | 0.646
34 | QRRN | 0.547
35 | QRRP | 0.359
36 | QRWP | ≤ 0.2
37 | QRYD | 0.222
38 | QRYN | 0.319
39 | QRRD | 0.356
40 | QRYP | ≤ 0.2
41 | QRWN | ≤ 0.2
42 | QRWS | 0.54
43 | QRRS | 0.787
44 | NAHV | ≤ 0.2
45 | FSNM | ≤ 0.2
46 | SRRP | ≤ 0.2
47 | THHR | ≤ 0.2
48 | VCSD | ≤ 0.2
49 | WQLA | ≤ 0.2
50 | RTRG | 0.215
51 | CCQR | ≤ 0.2
52 | CVKA | ≤ 0.2

Row | Variant | one-hybrid fitness for binding NBS DNA
53 | MAIS | ≤ 0.2
54 | NATF | ≤ 0.2
55 | MAFC | ≤ 0.2
56 | ECWS | ≤ 0.2
57 | QRES | 0.469
58 | QCES | 0.301
59 | QREN | ≤ 0.2
60 | PSVG | ≤ 0.2
61 | QHCT | 0.294
62 | QLCT | 0.345
63 | QTCH | 0.319
64 | QCCT | 0.521
65 | QICT | 0.266
66 | QTCT | 0.571
67 | QPCT | ≤ 0.2
68 | QSCT | 0.386
69 | QTCD | ≤ 0.2
70 | SKPI | ≤ 0.2
71 | DYFM | ≤ 0.2
72 | LNNN | ≤ 0.2
73 | EHQL | ≤ 0.2
74 | GRLL | ≤ 0.2
75 | SFYC | ≤ 0.2
76 | IRNN | ≤ 0.2
77 | MQRC | ≤ 0.2
78 | NLPG | ≤ 0.2

Row | Variant | one-hybrid fitness for binding NBS DNA
79 | QKKF | 0.294
80 | QKVN | ≤ 0.2
81 | QKVR | 0.423
82 | DKKR | ≤ 0.2
83 | QKVS | 0.32
84 | QKKR | 1
85 | NTIC | ≤ 0.2
86 | EQRE | ≤ 0.2
87 | TGAR | ≤ 0.2
88 | GMCV | ≤ 0.2
89 | RMHD | ≤ 0.2
90 | RPHS | ≤ 0.2
91 | RLHP | ≤ 0.2
92 | RFHS | 0.275
93 | RLHH | ≤ 0.2
94 | RSHH | ≤ 0.2
95 | RSHS | 0.47
96 | RLHS | 0.462
97 | RMHS | 0.486
98 | RSHP | ≤ 0.2
99 | RMHN | ≤ 0.2
100 | RCHS | 0.577
101 | CMKS | ≤ 0.2
102 | HSMS | ≤ 0.2
103 | YEDC | ≤ 0.2
104 | VNHL | ≤ 0.2

Row | Variant | one-hybrid fitness for binding NBS DNA
105 | HDMN | ≤ 0.2
106 | VQAT | ≤ 0.2
107 | RAHN | ≤ 0.2
108 | RKHD | ≤ 0.2
109 | RAHD | ≤ 0.2
110 | RAHS | 0.482
111 | RKHS | 0.624
112 | RKHN | ≤ 0.2
113 | FLVC | ≤ 0.2
114 | LRGC | ≤ 0.2
115 | IPDS | ≤ 0.2
116 | QTHM | 0.296
117 | QSHP | ≤ 0.2
118 | QSHR | 0.578
119 | QIHD | ≤ 0.2
120 | QWHR | 0.288
121 | QPHR | ≤ 0.2
122 | QTHK | 0.293
123 | QTHR | 0.877
124 | QIHR | 0.493
125 | QCHR | 0.742
126 | QIHC | ≤ 0.2
127 | QSHD | ≤ 0.2
128 | QLFV | ≤ 0.2
129 | PASW | ≤ 0.2
130 | QHPW | ≤ 0.2

Row | Variant | one-hybrid fitness for binding NBS DNA
131 | TKDT | ≤ 0.2
132 | KAAR | ≤ 0.2
133 | VHKI | ≤ 0.2
134 | VRNY | ≤ 0.2
135 | SPES | ≤ 0.2
136 | PIPY | ≤ 0.2
137 | DLRT | ≤ 0.2
138 | HALK | ≤ 0.2
139 | LKPH | ≤ 0.2
140 | ECKC | ≤ 0.2
141 | PADW | ≤ 0.2
142 | EYHR | ≤ 0.2
143 | CRTW | ≤ 0.2
144 | QPPT | ≤ 0.2
145 | QTPT | 0.418
146 | QAIT | 0.291
147 | QLIT | 0.287
148 | QSPT | 0.276
149 | QTIT | 0.522
150 | QTPH | ≤ 0.2
151 | QTPP | ≤ 0.2
152 | QCPT | 0.382
153 | RCQW | ≤ 0.2
154 | IHRR | ≤ 0.2
155 | QHVS | 0.221
